# Assay results published in PubChem BioAssay (NCATS).
# Several values for one entry are separate records, joined by “and”; a condition that tells them apart may be missing. Equal entries are not always repeated. Values without a mark were called inactive. Results filed as inconclusive are left out. Entries that show only a call come without a potency. Activity calls are given as the source filed them. Calls follow the shape of the dose curve; as a rule, active = well fitted curve in the direction sought with a large enough effect; inconclusive = small, poorly fitted or top-dose-only effect, or another doubt; inactive = no such curve, though single readings can be large; an effect the other way counts as inactive or inconclusive.
# How the values were obtained:
# [1] = target: Cytochrome P450 2C9 (Homo sapiens) (UniProt P11712); experiment: qHTS Assay for Inhibitors and Substrates of Cytochrome P450 2C9 (AID 883); also: nearly all actives have a fitted effect of over 60% in size; also: potency is read from the fitted curve at half-maximal effect
# Sequence of Cytochrome P450 2C9 (Homo sapiens) (P11712 whole entry, looked up): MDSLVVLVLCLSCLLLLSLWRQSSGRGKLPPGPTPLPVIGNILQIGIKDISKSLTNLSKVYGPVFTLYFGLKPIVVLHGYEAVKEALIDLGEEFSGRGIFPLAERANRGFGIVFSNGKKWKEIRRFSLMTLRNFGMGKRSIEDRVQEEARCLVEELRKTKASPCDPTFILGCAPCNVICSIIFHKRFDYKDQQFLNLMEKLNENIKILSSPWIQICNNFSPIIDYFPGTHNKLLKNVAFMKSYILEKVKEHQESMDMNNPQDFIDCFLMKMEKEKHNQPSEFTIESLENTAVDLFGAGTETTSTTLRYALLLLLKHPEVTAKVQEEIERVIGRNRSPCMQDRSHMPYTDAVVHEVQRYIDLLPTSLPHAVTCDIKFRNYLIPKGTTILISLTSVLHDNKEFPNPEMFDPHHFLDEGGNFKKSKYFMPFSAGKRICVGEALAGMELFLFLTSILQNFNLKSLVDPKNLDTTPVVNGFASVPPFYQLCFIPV
# Outline: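 Inhibition of CYP2C9 is scored as loss of luminescence, with 57uM sulphaphenazole defining 100% inhibition. Substrate Luciferin-H is used at 100uM, equal to its KM; enzyme at 10nM in 25mM KPO4, 60 min at 37C with NADPH regeneration.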
# [2] = target: Cytochrome P450 3A4 (Homo sapiens) (UniProt P08684); experiment: qHTS Assay for Inhibitors and Substrates of Cytochrome P450 3A4 (AID 884); also: nearly all actives have a fitted effect of over 50% in size; also: potency is read from the fitted curve at half-maximal effect; as to activity change, negative = inhibition: series mostly up to about 57 µM
# Sequence of Cytochrome P450 3A4 (Homo sapiens) (P08684 whole entry, looked up): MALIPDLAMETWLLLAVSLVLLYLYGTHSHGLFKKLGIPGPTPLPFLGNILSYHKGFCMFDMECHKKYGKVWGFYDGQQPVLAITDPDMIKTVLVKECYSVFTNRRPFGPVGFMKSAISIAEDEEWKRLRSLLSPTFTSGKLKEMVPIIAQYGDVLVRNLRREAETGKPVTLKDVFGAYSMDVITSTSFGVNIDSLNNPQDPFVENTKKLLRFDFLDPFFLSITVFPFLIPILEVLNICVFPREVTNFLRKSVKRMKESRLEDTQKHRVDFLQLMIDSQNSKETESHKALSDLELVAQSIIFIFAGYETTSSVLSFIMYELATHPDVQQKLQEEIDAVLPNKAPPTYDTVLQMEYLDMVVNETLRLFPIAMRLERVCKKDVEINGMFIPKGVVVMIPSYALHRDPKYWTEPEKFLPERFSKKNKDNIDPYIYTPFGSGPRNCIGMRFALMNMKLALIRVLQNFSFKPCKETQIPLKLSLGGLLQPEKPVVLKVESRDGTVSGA
# Outline: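 20 nM human CYP3A4 with 25 uM Luciferin-PPXE (at KM) in 200 mM KPO4, preincubated 10 min with compound; NADPH regeneration started a 60 min RT reaction. Luciferin detected by luminescence, normalized to 57 uM ketoconazole as full inhibition.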
# [3] = target: Cytochrome P450 2D6 (Homo sapiens) (UniProt P10635); experiment: qHTS Assay for Inhibitors and Substrates of Cytochrome P450 2D6 (AID 891); also: nearly all actives have a fitted effect of over 60% in size; also: potency is read from the fitted curve at half-maximal effect;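 as to activity change, negative = inhibition: luciferin methyl ether substrate demethylated by CYP2D6 with NADPH regeneration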
# Sequence of Cytochrome P450 2D6 (Homo sapiens) (P10635 whole entry, looked up): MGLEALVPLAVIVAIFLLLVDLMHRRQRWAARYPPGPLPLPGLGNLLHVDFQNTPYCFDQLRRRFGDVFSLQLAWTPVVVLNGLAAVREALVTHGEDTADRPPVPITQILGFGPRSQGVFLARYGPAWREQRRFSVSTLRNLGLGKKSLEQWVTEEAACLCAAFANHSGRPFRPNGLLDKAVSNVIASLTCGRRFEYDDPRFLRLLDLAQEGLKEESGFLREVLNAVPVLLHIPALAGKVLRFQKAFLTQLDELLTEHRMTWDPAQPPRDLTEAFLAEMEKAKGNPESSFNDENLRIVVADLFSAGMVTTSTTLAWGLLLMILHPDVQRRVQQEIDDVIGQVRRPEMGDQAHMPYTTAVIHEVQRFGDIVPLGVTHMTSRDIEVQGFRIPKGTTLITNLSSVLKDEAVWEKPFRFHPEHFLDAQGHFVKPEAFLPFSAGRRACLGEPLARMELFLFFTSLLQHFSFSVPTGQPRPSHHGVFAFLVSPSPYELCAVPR
# Outline: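 Human CYP2D6 (5 nM) with 30 uM Luciferin-ME EGE (at Km) in 100 mM KPO4, compound preincubated 10 min, then NADPH regeneration system for 60 min at room temperature. Luciferin read by luminescence; normalized to 1.43 uM quinidine.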
# [4] = target: Cytochrome P450 3A4 (Homo sapiens) (UniProt P08684); experiment: qHTS Assay for Activators of Cytochrome P450 3A4 (AID 885); also: nearly all actives have a fitted effect of over 65% in size
# Outline: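 Human CYP3A4 (20 nM) with Luciferin-PPXE at 25 uM (its KM) in 200 mM KPO4; 10 min compound preincubation, then NADPH regeneration and 60 min reaction at RT. Luciferin read by luminescence; normalized to 57 uM ketoconazole full inhibition.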
# [5] = target: Cytochrome P450 2C19 (Homo sapiens) (UniProt P33261); experiment: qHTS Assay for Inhibitors and Substrates of Cytochrome P450 2C19 (AID 899); also: nearly all actives have a fitted effect of over 60% in size; also: potency is read from the fitted curve at half-maximal effect
# Sequence of Cytochrome P450 2C19 (Homo sapiens) (P33261 whole entry, looked up): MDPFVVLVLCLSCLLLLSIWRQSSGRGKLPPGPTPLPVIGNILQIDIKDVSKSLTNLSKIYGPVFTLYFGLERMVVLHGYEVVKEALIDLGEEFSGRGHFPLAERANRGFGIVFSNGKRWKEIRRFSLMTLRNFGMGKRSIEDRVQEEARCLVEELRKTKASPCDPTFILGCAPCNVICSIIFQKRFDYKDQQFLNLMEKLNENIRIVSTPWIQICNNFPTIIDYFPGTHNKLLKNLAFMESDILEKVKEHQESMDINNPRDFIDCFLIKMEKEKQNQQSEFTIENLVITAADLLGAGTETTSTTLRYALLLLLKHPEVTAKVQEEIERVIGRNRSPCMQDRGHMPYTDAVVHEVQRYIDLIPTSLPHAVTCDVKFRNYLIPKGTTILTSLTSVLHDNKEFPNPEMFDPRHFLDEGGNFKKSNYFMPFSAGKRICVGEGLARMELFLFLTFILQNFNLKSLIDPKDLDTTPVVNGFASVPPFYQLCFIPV
# Outline: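 5nM enzyme + 10uM Luciferin-H EGE (=KM), 50mM KPO4; cpd pin-transferred, 10 min 37C; NADPH regen, 60 min 37C; stopped w/ luciferin detection reagent, 20 min; luminescence. Normalized to 57uM ketoconazole (AC100).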
Structure (SMILES),Potency [1],"activity change, negative = inhibition [2]",Potency [3],Potency [2],"activity change, positive = activation [4]",Potency [5]
CNc1ccccc1C(=O)OCC(=O)c1ccccc1,inactive,-18.7% [at 11.4 µM],inactive,–,–,–
C#CC(C)OC(=O)c1nnc2c3ccccc3n(COC)c2n1 (stereo not given),inactive,-23.2% [at 11.4 µM],inactive,–,–,–
CCCCc1nc2c(c3c1CC(C)OC3)CN(CCC(C)C)CC2 (stereo not given),inactive,–,–,3.98 µM (active),-60.1% [at 11.4 µM],inactive
COc1ccc(OCC2CC3C(CCC(C)C3c3ccc(Br)cc3)C(=O)O2)cc1 (stereo not given),inactive,–,–,3.98 µM (active),-84.4% [at 11.4 µM],inactive
COC(C(C)/C=C/CC(=O)OCCCc1ccccc1)C1CCCCC1 (stereo not given),inactive,-20.5% [at 11.4 µM],inactive,–,–,–
CC1CCC(C(=O)O)NC1c1ccc(C#CCN(C)C)cc1 (stereo not given),inactive,-30.5% [at 11.4 µM],inactive,–,–,inactive
CCOC(=O)OCC1OC(C#CC(C)(C)C)C=CC1OC(=O)OCC (stereo not given),inactive,-18.5% [at 11.4 µM],inactive,–,–,2.51 µM (active)
COc1cc(C2NC(C(=O)O)Cc3c2[nH]c2ccccc32)cc(OC)c1OC (stereo not given),inactive,-17.2% [at 11.4 µM],1.26 µM (active),–,–,inactive
CC(O)CCCCCCC/C=C/C=C/C(N)=O (stereo not given),inactive,-10.1% [at 11.4 µM],inactive,–,–,inactive
CCN1C(C)=C(C(=O)OC)C(c2ccccc2)N2C(=O)[C@@]3(C(=O)OC)O[C@@]12C1C(=O)N(c2ccccc2)C(=O)C13 (stereo not given in full),inactive,-20.6% [at 11.4 µM],inactive,–,–,inactive
COC(=O)/C=C/C1c2ccccc2C(OC)C1C (stereo not given),inactive,-4.29% [at 11.4 µM],inactive,–,–,inactive
CN1CCc2nc(-c3ccccc3)c(-c3ccccc3)cc2C1,inactive,-24.2% [at 11.4 µM],inactive,–,–,inactive
CCC1OCCC=CC1C (stereo not given),inactive,-15% [at 11.4 µM],inactive,–,–,inactive
Cc1ccc(C#CC2C=CC(Oc3ccc4c(c3)OCO4)C(CO)O2)c(C)c1 (stereo not given),inactive,-16.9% [at 11.4 µM],inactive,–,–,inactive
CC(=O)OCC1OC(C#Cc2ccc(Cl)cc2)C=CC1OC(C)=O (stereo not given),inactive,-14.6% [at 11.4 µM] and -6.86% [at 11.4 µM],inactive,–,–,–
COc1cccc(/C=C/C2=CC3(C)CC2(C)C(c2cccc(OC)c2)CC3=O)c1 (stereo not given),3.16 µM (active),–,–,3.98 µM (active),-78.1% [at 11.4 µM],2 µM (active)

Structure (SMILES),Potency [1],"activity change, negative = inhibition [2]",Potency [3],Potency [2],"activity change, positive = activation [4]",Potency [5]
CC12C=C(/C=C/c3ccc(F)cc3)C(C)(C1)C(c1ccc(F)cc1)CC2=O (stereo not given),inactive,-18.4% [at 11.4 µM],inactive,–,–,2.51 µM (active)
O=C1C=CC2(OCCCO2)C(Br)=C1,inactive,-14% [at 11.4 µM],inactive,–,–,–
COC(=O)NC(c1cccc(C)c1)[C@]1(C(C)=O)CCCC1=O (stereo not given in full),inactive,-27.8% [at 11.4 µM],inactive,–,–,inactive
C=CCC1(c2ccccc2)Oc2ccc(C)cc2-c2nc3cc(Cl)c(Cl)cc3nc21 (stereo not given),inactive,-28.2% [at 11.4 µM],inactive,–,–,inactive
O=C(/C=N/O)NCCCCNC(=O)/C=N/O,inactive,-14.7% [at 11.4 µM],inactive,–,–,inactive
CC(=O)c1ccc(OC2C(O)COC2/C=C/c2ccc(Cl)cc2)cc1 (stereo not given),inactive,-27.7% [at 11.4 µM],–,–,-50% [at 11.4 µM],inactive
CC1(C)OC(C(O)(c2cccc3c2oc2ccccc23)c2cccc3c2oc2ccccc23)C(C(O)(c2cccc3c2oc2ccccc23)c2cccc3c2oc2ccccc23)O1 (stereo not given),inactive,-15.2% [at 11.4 µM],inactive,–,–,inactive
CCOC(=O)OCC1OC(c2ccc(C(C)=O)cc2)C=CC1OC(=O)OCC (stereo not given),inactive,-24.1% [at 11.4 µM],inactive,–,–,–
COc1cccc([C@@H]2Oc3ccc(OC)cc3/C(=N/OC[C@@H](C)[C@H](OCc3ccccc3)C(C)C)[C@@H]2O)c1,3.98 µM (active),–,–,3.16 µM (active),-89.7% [at 11.4 µM],2 µM (active)
CCOC(=O)[C@]1(C(NC(=O)OC)c2ccco2)CCCC1=O (stereo not given in full),inactive,-19.8% [at 11.4 µM],inactive,–,–,inactive
CC(=O)OCC1OC(C#CC2=CCCCC2)C=CC1OC(C)=O (stereo not given),inactive,-27.5% [at 11.4 µM],inactive,–,–,–
Cc1c(OCc2ccccc2)cccc1OCc1ccccc1,inactive,-25.2% [at 11.4 µM],inactive,–,–,–
COC(=O)CC1=COC(O)C2C(CO)=CC[C@@H]12 (stereo not given in full),inactive,-14.7% [at 11.4 µM],inactive,–,–,inactive
CC(=O)OCC1OC(C#Cc2ccccc2)C=CC1O (stereo not given),inactive,-14.6% [at 11.4 µM],inactive,–,–,inactive
CC(=O)OCC1OC(C#CC(C)(C)C)C=CC1OC(C)=O (stereo not given),inactive,-15.4% [at 11.4 µM] and -10.3% [at 11.4 µM],inactive,–,–,–
